In the supplement of paper PMC10849652:
About 7,900 targets were measured; listed, in parts, are those with a hit and a random draw of the rest. About 0.6% of all pairs of compound and target were hits.

Columns and labels:
Test in all cases: log2 fold change, soluble protein after heating vs DMSO (PISA); higher = thermal stabilisation; K562 cells, 10 uM, 30 min; active = over 0.2 and 3.5 SD of the protein, either way, in both replicates (recomputed)
saracatinib = compound: CN1CCN(CCOc2cc(OC3CCOCC3)c3c(Nc4c(Cl)ccc5c4OCO5)ncnc3c2)CC1 [saracatinib]
In short: (§1)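 Thermal stability values are relative to control samples and come from duplicates. They are expressed as log2 fold changes. For measurement, K562 cells (2×10^6 cells/mL) received 10 μM compound for 30 min, and aliquots were heated for 3 min over 48°C-58°C, pooled, and extracted at 4°C in PBS with 0.5% NP-40. Soluble protein, the supernatant after 21,000xg for 90 min, was quantified by TMTpro 16plex LC-MS/MS with equalised channel sums.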

sotrastaurin = compound: CN1CCN(c2nc(C3=C(c4c[nH]c5ccccc45)C(=O)NC3=O)c3ccccc3n2)CC1 [sotrastaurin]
In short: as §1

alvocidib = compound: CN1CC[C@H](c2c(O)cc(O)c3c(=O)cc(-c4ccccc4Cl)oc23)[C@H](O)C1 [alvocidib]
In short: as §1

Tubastatin A = compound: CN1CCc2c(c3ccccc3n2Cc2ccc(C(=O)NO)cc2)C1 [Tubastatin A]
In short: as §1

[1] = compound: CNC(=O)C1=CC=CC=C1NC2=NC(=NC=C2Cl)NC3=C(C=C(C=C3)N4CCOCC4)OC
In short: as §1

defactinib = compound: CNC(=O)c1ccc(Nc2ncc(C(F)(F)F)c(NCc3nccnc3N(C)S(C)(=O)=O)n2)cc1 [defactinib]
In short: as §1

rucaparib = compound: CNCc1ccc(-c2[nH]c3cc(F)cc4c3c2CCNC4=O)cc1 [rucaparib]
In short: as §1

[2] = compound: CNc1nc(-c2ccc3c(N)n[nH]c3c2)cc(N2C[C@@H](C(=O)NC3CCCCC3)CC[C@H]2C)n1
In short: as §1

encorafenib = compound: COC(=O)N[C@@H](C)CNc1nccc(-c2cn(C(C)C)nc2-c2cc(Cl)cc(NS(C)(=O)=O)c2F)n1 [encorafenib]
In short: as §1

[3] = compound: COC(=O)[C@H](CCSC)NC(=O)C1=C(C=C(C=C1)NC[C@H](CS)N)C2=CC=CC=C2
In short: as §1

[4] = compound: COC1=CC=C(C=C1)CN2C=CC3=C2C=C(C=C3)C(=O)NO
In short: as §1

filanesib = compound: CON(C)C(=O)N1N=C(c2cc(F)ccc2F)S[C@@]1(CCCN)c1ccccc1 [filanesib]
In short: as §1

zotarolimus = compound: CO[C@H]1C[C@@H]2CC[C@@H](C)[C@@](O)(O2)C(=O)C(=O)N2CCCC[C@H]2C(=O)O[C@H]([C@H](C)C[C@@H]2CC[C@H](n3cnnn3)[C@H](OC)C2)CC(=O)[C@H](C)/C=C(\C)[C@@H](O)[C@@H](OC)C(=O)[C@H](C)C[C@H](C)/C=C/C=C/C=C/1C [zotarolimus]
In short: as §1

idasanutlin = compound: COc1cc(C(=O)O)ccc1NC(=O)[C@@H]1N[C@@H](CC(C)(C)C)[C@](C#N)(c2ccc(Cl)cc2F)[C@H]1c1cccc(Cl)c1F [idasanutlin]
In short: as §1

alisertib = compound: COc1cc(Nc2ncc3c(n2)-c2ccc(Cl)cc2C(c2c(F)cccc2OC)=NC3)ccc1C(=O)O [alisertib]
In short: as §1

[5] = compound: COc1cc2nc(-c3cc(F)ccc3O)nc(N[C@@H]3CNC[C@H]3C(C)(C)O)c2cc1OC
In short: as §1

gefitinib = compound: COc1cc2ncnc(Nc3ccc(F)c(Cl)c3)c2cc1OCCCN1CCOCC1 [gefitinib]
In short: as §1

[6] = compound: COc1cccc2cc(-c3nc([C@H]4CC[C@H](C(=O)O)CC4)n4ncnc(N)c34)[nH]c12
In short: as §1

lapatinib = compound: CS(=O)(=O)CCNCc1ccc(-c2ccc3ncnc(Nc4ccc(OCc5cccc(F)c5)c(Cl)c4)c3c2)o1 [lapatinib]
In short: as §1

pictilisib = compound: CS(=O)(=O)N1CCN(Cc2cc3nc(-c4cccc5[nH]ncc45)nc(N4CCOCC4)c3s2)CC1 [pictilisib]
In short: as §1

Measured: log2 fold change

KPNA6 (UniProt O60684)
inactive: saracatinib -0.004 | sotrastaurin -0.117 | alvocidib -0.073 | Tubastatin A 0.008 | [1] 0.082 | defactinib -0.06 | rucaparib 0.092 | [2] -0.042 | encorafenib 0.12 | [3] -0.099 | [4] 0.193 | filanesib 0.115 | zotarolimus 0.169 | idasanutlin -0.031 | alisertib -0.01 | [5] 0.056 | gefitinib 0.048 | [6] -0.066 | lapatinib -0.018 | pictilisib -0.017

INPP1 (UniProt P49441)
inactive: saracatinib 0.071 | sotrastaurin 0 | alvocidib -0.011 | Tubastatin A 0.061 | [1] 0.044 | defactinib -0.032 | rucaparib -0.029 | [2] 0.048 | encorafenib 0.038 | [3] -0.038 | [4] -0.086 | filanesib -0.019 | zotarolimus 0.048 | idasanutlin -0.123 | alisertib -0.056 | [5] 0.101 | gefitinib -0.031 | [6] 0.03 | lapatinib -0.049 | pictilisib -0.116

KEL (UniProt P23276)
UniProt P23276, sequence (P23276 whole entry, looked up): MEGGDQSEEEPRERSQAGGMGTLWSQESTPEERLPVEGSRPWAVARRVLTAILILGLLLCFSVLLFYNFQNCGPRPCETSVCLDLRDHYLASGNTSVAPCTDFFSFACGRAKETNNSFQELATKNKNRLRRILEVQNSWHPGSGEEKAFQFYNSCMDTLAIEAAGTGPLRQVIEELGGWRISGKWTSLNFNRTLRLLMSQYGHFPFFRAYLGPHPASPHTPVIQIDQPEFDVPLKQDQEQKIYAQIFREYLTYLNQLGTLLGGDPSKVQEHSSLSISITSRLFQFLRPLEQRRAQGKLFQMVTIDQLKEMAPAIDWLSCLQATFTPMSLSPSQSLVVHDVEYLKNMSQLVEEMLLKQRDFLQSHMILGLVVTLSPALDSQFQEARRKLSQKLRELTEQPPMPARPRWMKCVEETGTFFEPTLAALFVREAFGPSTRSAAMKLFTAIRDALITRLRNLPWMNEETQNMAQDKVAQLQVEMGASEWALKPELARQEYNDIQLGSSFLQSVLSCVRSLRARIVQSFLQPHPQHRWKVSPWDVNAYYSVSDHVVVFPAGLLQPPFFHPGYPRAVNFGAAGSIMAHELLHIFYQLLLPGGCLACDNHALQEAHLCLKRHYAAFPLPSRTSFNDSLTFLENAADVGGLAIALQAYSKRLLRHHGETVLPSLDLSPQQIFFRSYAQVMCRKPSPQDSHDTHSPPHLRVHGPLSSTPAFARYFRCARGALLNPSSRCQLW
inactive: saracatinib 0.09 | sotrastaurin -0.009 | alvocidib -0.044 | Tubastatin A 0.004 | [1] -0.091 | defactinib -0.038 | rucaparib 0.006 | [2] -0.026 | encorafenib -0.061 | [3] 0.03 | [4] -0.042 | filanesib 0.034 | zotarolimus -0.043 | idasanutlin 0.055 | alisertib 0.177 | [5] -0.015 | gefitinib 0.07 | [6] 0.176 | lapatinib -0.078 | pictilisib 0.194

MAPRE3 (UniProt Q9UPY8)
UniProt Q9UPY8, sequence (Q9UPY8 whole entry, looked up): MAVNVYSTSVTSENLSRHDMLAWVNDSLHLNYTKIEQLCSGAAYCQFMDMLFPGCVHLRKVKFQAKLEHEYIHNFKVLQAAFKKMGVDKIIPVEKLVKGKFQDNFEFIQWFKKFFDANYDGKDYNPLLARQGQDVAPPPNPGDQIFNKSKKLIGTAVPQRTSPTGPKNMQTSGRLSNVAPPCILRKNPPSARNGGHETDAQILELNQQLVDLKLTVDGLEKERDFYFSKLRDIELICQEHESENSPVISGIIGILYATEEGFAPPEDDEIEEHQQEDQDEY
active: [4] -0.242
inactive: saracatinib -0.029 | sotrastaurin -0.016 | alvocidib -0.091 | Tubastatin A -0.067 | [1] 0.025 | defactinib -0.031 | rucaparib 0.02 | [2] -0.016 | encorafenib 0.017 | [3] 0.027 | filanesib 0.006 | zotarolimus 0.013 | idasanutlin 0.023 | alisertib 0.022 | [5] 0.033 | gefitinib 0.004 | [6] -0.013 | lapatinib -0.044 | pictilisib -0.008

MAPK14 (UniProt Q16539)
active: gefitinib 0.796
inactive: saracatinib 0.261 | sotrastaurin 0.001 | alvocidib 0.014 | Tubastatin A 0.074 | [1] 0.546 | defactinib -0.137 | rucaparib -0.02 | [2] -0.03 | encorafenib 0.684 | [3] -0.055 | [4] 0.024 | filanesib -0.055 | zotarolimus 0.059 | idasanutlin -0.361 | alisertib -0.014 | [5] 0.014 | [6] 0.303 | lapatinib -0.002 | pictilisib -0.05

ITPRIP (UniProt Q8IWB1)
UniProt Q8IWB1, sequence (Q8IWB1 whole entry, looked up): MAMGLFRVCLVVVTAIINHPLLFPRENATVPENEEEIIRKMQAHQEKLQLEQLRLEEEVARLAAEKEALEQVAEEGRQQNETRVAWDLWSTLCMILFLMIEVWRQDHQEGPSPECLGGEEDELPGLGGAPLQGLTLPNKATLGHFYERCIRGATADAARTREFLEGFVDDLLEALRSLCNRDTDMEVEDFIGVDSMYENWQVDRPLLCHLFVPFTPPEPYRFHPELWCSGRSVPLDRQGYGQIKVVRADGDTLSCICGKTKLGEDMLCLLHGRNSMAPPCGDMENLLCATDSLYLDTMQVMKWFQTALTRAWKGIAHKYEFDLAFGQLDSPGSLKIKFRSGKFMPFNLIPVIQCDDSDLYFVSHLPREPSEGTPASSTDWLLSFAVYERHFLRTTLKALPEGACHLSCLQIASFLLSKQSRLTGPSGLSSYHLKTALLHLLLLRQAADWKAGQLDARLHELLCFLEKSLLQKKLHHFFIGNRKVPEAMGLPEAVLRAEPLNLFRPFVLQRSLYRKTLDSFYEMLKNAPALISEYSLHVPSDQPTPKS
inactive: saracatinib -0.028 | sotrastaurin 0.016 | alvocidib -0.116 | Tubastatin A 0.034 | [1] 0.011 | defactinib -0.037 | rucaparib 0.034 | [2] -0.084 | encorafenib -0.009 | [3] 0.013 | [4] -0.042 | filanesib -0.022 | zotarolimus -0.024 | idasanutlin 0.014 | alisertib 0.012 | [5] -0.021 | gefitinib 0.018 | [6] -0.043 | lapatinib -0.038 | pictilisib 0.049

ILKAP (UniProt Q9H0C8)
UniProt Q9H0C8, sequence (Q9H0C8 whole entry, looked up): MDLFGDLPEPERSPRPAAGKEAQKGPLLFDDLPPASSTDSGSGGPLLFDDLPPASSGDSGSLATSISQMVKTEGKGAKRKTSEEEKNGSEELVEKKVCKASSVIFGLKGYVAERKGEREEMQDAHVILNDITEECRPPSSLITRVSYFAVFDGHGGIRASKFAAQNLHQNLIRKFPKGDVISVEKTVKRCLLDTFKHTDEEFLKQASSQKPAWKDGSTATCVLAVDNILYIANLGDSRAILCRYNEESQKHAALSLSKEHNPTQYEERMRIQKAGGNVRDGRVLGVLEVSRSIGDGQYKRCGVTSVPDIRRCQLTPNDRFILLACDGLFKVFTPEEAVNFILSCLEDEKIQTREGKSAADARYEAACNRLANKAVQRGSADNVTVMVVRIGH
inactive: saracatinib -0.057 | sotrastaurin -0.087 | alvocidib -0.152 | Tubastatin A 0.055 | [1] -0.021 | defactinib -0.155 | rucaparib 0.011 | [2] 0.055 | encorafenib 0.061 | [3] -0.078 | [4] 0 | filanesib -0.016 | zotarolimus 0.03 | idasanutlin -0.06 | alisertib -0.13 | [5] 0.113 | gefitinib 0.032 | [6] -0.056 | lapatinib -0.029 | pictilisib -0.035

MIEF1 (UniProt Q9NQG6)
inactive: saracatinib -0.016 | sotrastaurin -0.042 | alvocidib -0.031 | Tubastatin A -0.024 | [1] -0.002 | defactinib 0.014 | rucaparib -0.009 | [2] -0.088 | encorafenib 0.023 | [3] -0.018 | [4] 0.053 | filanesib -0.18 | zotarolimus 0.006 | idasanutlin -0.066 | alisertib -0.033 | gefitinib 0.051 | [6] 0.001 | lapatinib 0.004 | pictilisib -0.027
active: [5] -0.382

INTS7 (UniProt Q9NVH2)
active: sotrastaurin -0.503 | [1] 0.529
inactive: saracatinib 0.035 | alvocidib -0.095 | Tubastatin A 0 | defactinib -0.096 | rucaparib 0.019 | [2] -0.003 | encorafenib 0.036 | [3] -0.019 | [4] 0.05 | filanesib -0.022 | zotarolimus -0.007 | idasanutlin -0.052 | alisertib -0.029 | [5] 0.05 | gefitinib -0.052 | [6] -0.012 | lapatinib -0.015 | pictilisib 0.148

MAST4 (UniProt O15021)
UniProt O15021, sequence (O15021 whole entry, looked up): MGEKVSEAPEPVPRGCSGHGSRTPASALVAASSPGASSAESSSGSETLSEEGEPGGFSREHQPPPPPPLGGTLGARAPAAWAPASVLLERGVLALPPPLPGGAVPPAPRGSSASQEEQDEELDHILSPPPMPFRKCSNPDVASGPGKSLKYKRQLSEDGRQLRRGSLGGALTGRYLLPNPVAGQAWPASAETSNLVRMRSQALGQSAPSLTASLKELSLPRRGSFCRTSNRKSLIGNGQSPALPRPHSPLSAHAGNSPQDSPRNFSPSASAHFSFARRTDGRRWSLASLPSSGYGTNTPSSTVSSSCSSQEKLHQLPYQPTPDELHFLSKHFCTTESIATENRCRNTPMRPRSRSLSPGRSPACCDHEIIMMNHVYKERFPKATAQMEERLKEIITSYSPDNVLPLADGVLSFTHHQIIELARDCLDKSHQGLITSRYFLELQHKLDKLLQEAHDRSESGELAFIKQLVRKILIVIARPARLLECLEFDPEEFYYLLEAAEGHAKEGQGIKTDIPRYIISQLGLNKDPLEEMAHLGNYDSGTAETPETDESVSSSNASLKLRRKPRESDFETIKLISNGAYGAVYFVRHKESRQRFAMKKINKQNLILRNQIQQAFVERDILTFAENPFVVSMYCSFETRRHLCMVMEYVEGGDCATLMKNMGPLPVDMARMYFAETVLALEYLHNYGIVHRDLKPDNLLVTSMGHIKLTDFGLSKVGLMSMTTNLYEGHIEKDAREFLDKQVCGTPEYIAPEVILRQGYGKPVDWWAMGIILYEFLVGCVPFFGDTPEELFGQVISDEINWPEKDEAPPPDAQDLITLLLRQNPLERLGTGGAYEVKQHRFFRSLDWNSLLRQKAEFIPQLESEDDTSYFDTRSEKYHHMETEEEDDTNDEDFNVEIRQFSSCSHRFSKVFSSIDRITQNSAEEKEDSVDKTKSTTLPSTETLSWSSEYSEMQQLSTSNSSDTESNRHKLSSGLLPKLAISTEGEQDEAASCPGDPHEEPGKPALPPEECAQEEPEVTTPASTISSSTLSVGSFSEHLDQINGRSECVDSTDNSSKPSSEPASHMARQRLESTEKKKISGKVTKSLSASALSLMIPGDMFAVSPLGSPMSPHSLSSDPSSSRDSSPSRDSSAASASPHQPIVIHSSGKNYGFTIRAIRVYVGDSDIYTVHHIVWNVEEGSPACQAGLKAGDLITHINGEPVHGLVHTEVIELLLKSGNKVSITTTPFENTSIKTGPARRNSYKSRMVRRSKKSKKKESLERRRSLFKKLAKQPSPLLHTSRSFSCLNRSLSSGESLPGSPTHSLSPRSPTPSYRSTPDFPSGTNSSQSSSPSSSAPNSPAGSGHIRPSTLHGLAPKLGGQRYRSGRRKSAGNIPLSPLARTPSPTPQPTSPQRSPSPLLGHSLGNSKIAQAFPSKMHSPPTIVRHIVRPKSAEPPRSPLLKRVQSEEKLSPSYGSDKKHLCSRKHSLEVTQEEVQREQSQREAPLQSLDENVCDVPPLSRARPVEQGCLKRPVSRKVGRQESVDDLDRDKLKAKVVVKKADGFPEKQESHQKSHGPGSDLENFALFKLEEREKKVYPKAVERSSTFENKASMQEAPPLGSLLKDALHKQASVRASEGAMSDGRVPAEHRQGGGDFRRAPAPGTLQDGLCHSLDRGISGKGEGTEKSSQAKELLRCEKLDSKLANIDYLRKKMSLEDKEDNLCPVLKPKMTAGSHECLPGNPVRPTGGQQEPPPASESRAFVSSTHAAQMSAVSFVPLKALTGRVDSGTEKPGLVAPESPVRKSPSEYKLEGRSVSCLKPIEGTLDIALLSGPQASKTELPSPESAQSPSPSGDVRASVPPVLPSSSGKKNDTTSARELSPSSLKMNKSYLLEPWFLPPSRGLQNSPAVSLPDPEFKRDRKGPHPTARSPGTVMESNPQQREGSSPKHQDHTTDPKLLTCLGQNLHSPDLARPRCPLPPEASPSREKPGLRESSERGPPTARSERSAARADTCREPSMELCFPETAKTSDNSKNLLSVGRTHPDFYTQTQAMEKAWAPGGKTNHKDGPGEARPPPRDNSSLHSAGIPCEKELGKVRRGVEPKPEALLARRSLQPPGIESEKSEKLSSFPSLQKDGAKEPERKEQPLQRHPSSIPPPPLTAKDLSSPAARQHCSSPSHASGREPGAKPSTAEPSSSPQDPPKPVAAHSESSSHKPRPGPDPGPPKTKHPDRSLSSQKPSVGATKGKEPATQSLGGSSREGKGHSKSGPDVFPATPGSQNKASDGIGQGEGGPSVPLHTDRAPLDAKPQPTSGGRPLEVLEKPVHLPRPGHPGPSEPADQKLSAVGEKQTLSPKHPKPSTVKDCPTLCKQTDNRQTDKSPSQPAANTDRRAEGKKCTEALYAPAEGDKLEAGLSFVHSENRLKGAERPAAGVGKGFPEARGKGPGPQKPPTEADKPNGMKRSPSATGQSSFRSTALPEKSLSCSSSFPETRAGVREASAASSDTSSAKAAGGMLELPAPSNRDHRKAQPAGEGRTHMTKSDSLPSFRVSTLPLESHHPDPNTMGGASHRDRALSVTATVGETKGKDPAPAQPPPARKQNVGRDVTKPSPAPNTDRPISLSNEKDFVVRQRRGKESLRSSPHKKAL
inactive: saracatinib 0.006 | sotrastaurin -0.103 | alvocidib -0.065 | Tubastatin A 0.012 | [1] -0.087 | defactinib -0.149 | rucaparib -0.101 | [2] -0.006 | encorafenib 0.042 | [3] -0.017 | [4] -0.023 | filanesib -0.114 | zotarolimus 0.035 | idasanutlin -0.103 | alisertib -0.073 | [5] -0.283 | gefitinib -0.031 | [6] 0.019 | lapatinib 0.046 | pictilisib -0.036

LUC7L2 (UniProt Q9Y383)
UniProt Q9Y383, sequence (Q9Y383 whole entry, looked up): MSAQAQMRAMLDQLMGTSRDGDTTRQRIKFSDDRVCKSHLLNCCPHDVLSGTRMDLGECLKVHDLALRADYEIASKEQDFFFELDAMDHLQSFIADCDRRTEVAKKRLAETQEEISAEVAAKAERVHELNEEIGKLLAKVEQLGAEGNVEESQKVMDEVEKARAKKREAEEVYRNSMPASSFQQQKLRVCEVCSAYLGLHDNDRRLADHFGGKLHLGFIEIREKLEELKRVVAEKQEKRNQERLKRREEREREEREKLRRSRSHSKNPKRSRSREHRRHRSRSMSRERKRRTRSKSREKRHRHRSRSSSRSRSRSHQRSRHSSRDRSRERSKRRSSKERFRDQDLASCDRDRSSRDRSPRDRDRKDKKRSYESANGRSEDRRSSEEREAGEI
active: [1] -0.304 | defactinib -0.267
inactive: saracatinib 0.022 | sotrastaurin -0.01 | alvocidib -0.246 | Tubastatin A 0.007 | rucaparib -0.077 | [2] -0.047 | encorafenib 0.065 | [3] 0.03 | [4] 0.05 | filanesib 0.121 | zotarolimus 0.113 | idasanutlin 0.093 | alisertib -0.032 | [5] -0.048 | gefitinib -0.052 | [6] 0.008 | lapatinib 0.04 | pictilisib 0.095

IRF3 (UniProt Q14653)
inactive: saracatinib 0.061 | sotrastaurin -0.043 | alvocidib -0.07 | Tubastatin A 0 | [1] 0.006 | defactinib -0.062 | rucaparib -0.057 | [2] -0.01 | encorafenib 0.014 | [3] -0.014 | [4] -0.075 | filanesib -0.141 | zotarolimus 0.021 | idasanutlin -0.073 | alisertib -0.085 | [5] -0.08 | gefitinib 0.011 | [6] 0.023 | lapatinib -0.003 | pictilisib 0.053
